Test results published in PubChem BioAssay AID720487 (Milwaukee Institute for Drug Discovery, 2013).
The list shows a part of the results. Calls of active or inactive are those of the source.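 How the source made its calls: active means fluorescence interference ratio at or above 1.2, signal boosting, or at or below 0.8, signal quenching; inactive means ratio between 0.8 and 1.2.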

Test: Cy5 fluorescence interference with SSB-bound oligo, artefact control for HCV NS3 helicase inhibitor project, biochemical, E. coli SSB, selected ChemBridge compounds (AID 720487);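 further: ratio of compound well signal to mean negative control signal so 1 means no effect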
Settings: Cy5-dT15/E. coli SSB fluorescence interference; at 100 µM; actives lie on both sides

Fluorescence interference ratio, inactive:
CC(C)(C)N1C(=O)NC(=O)C(=Cc2cccs2)C1=O 0.954
Cc1ccc(C(=O)NCCNc2ccc([N+](=O)[O-])cc2)cc1 0.915
COc1cc(/C(O)=C(\C#N)c2nc3ccccc3n2C)cc(OC)c1OC 0.913
COc1ccc(N2C(=O)C=CC2=O)c([N+](=O)[O-])c1 1
O=c1c2c(nc3cc(-c4cccc(F)c4)[nH]n13)CCS2 0.862
COc1cc(C=C2C(=O)NC(=O)NC2=O)ccc1OCCOc1ccc([N+](=O)[O-])cc1 0.897
N#Cc1c(N)nc2sc(C(=O)Nc3ccccc3)c(N)c2c1-c1ccco1 1.02
COc1ccc(C(=O)Oc2ccc3oc(=O)cc(C)c3c2)cc1OC 0.977
CCN(CC)c1ccc(C=C2C(=O)N(C)C(=O)N(C)C2=O)c(O)c1 1.15
O=C(NC(=S)Nc1ccc(-c2nc3cc(Cl)ccc3o2)cc1)c1ccco1 0.991
O=C1NC(=O)C(=Cc2cc([N+](=O)[O-])cc(Br)c2O)C(=O)N1 0.896
C=CCN1C(=O)/C(=C\c2cc(OC)c(O)c([N+](=O)[O-])c2)C(=O)NC1=S 0.902
Cc1ccc(C(=O)C[n+]2cc(-c3ccccc3)n3c2CCCCC3)cc1 1.01
CCOc1ccc(C=C2C(=O)NC(=O)NC2=O)cc1Cl 0.963

Fluorescence interference ratio, active:
CCN(CC)c1ccc(NC(=O)/C(=C\c2ccccc2)NC(C)=O)cc1 1.22
